Many of the other results were omitted from the sample, so hits are more common in it than they were.
Cruzain inh Det = inhibitors of Trypanosoma cruzi cruzain with detergent; P25779; purified cruzain, Z-FR-AMC fluorescence, 0.01% Triton; Potency, µM, for the others: max response, negative = inhibition, hits mostly inhibitors; hit rate 0.43% among 200,000; AID 1478;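 note: plate controls were neutral wells for no effect and buffer without enzyme for full effect; nearly all actives have a fitted effect of over 40% in size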
Target sequence (P25779 123-467 limits assumed): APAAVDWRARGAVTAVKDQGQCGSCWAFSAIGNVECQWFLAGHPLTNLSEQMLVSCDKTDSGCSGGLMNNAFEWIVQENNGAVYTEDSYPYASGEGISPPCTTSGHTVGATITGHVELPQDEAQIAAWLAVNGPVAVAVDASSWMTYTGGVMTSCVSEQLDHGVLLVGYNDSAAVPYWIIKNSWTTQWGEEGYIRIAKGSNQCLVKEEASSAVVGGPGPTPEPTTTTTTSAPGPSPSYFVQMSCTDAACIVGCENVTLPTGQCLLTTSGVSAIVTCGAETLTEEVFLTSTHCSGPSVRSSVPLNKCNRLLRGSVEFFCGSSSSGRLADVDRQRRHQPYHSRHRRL
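Z-FR-AMC hydrolysis (2 uM substrate) by cruzain (1.5 nM) monitored kinetically at ex 360/em 450 nm after 15 min room-temperature compound exposure; 0.01% Triton X-100, pH 5.5, 5 mM DTT.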
NS1 function inh = influenza NS1 inhibition | Potency, µM (highest dose often 46.1 µM), for inactives: at the top dose activity, positive = more growth | hit rate 0.4% among 270,000; calls by dose curve; note: actives are rising curves; nearly all actives have a fitted effect of over 50% in size
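Growth recovery, yeast-based: influenza A NS1 expressed in S. cerevisiae causes slow growth, and suppressors are detected by OD600. The parent strain without NS1 is used as positive control.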
Cruzain inh noDet = cruzain (T. cruzi) inhibition without detergent; Potency, µM, for inactives: max response, negative = inhibition, most hits filed as inhibitors; purified cruzain, Z-FR-AMC fluorescence, no detergent; AID 1476; P25779; hit rate 2.3% among 200,000;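 note: plate controls were enzyme without inhibitor for no effect and buffer without enzyme for full effect; nearly all actives have a fitted effect of over 40% in size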
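Detergent-free condition (0.00005% Triton X-100) in acetate buffer pH 5.5 with DTT. 1.5 nM enzyme and compound were pre-mixed 15 min, then 2 uM Z-FR-AMC substrate added; reaction progress from fluorescence change between first and third reads (60 s).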
Numbers without * were called inactive; ? = inconclusive; nt = no result given. Unless noted, calls come from the whole dose curve; as a rule, active = well fitted curve in the direction sought with a large enough effect; inconclusive = small, poorly fitted or top-dose-only effect, or another doubt; inactive = no such curve, though single readings can be large; an effect the other way counts as inactive or inconclusive. Potency is the fitted concentration of half-maximal effect.

SMILES | Cruzain inh Det | NS1 function inh | Cruzain inh noDet
CCCn1c(=O)c2sccc2n2c(CCCC(=O)Nc3ccc(Oc4ccccc4)cc3)nnc12 | 5% | nt | ?
COc1cccc(OCC(=O)Nc2ccccc2-c2ccccc2)c1 | nt | 0% | nt
O=C(Nc1ccc(-c2noc(-c3ccccc3F)n2)cc1)c1cccs1 | 1% | -8% | 20µM*
COc1ccc(-c2cc(C#N)nc(Oc3ccc(Cl)cc3)n2)cc1 | 28µM* | 1% | 25µM*
CCCCOc1ccc(NC(=O)C(=O)NCCC2=CCCCC2)cc1 | 3% | 0% | 10µM*
COc1cccc(OCc2cc(C3Nc4ccccc4C(=O)N3Cc3ccco3)ccc2OC)c1 (stereo not given) | -7% | 16% | 16µM*
COc1ccc(C2C=C(C34CC5CC(CC(C5)C3)C4)NC(=S)N2)cc1 (stereo not given) | -3% | -5% | 25µM*
CC(C)N(C)C1CCN(S(=O)(=O)c2ccc3[nH]c(=O)ccc3c2)CC1 | 0% | nt | -11%
CCOc1ccccc1N1Cc2ccccc2C1 | 5% | 0% | ?
COc1cc2nc(SCc3ccc(Cl)cc3Cl)n(Cc3cccs3)c(=N)c2cc1OC | 0% | ? | 7.9µM*
O=C(CSc1nc(-c2ccccc2)cs1)Nc1nccs1 | 5% | -25% | 25µM*
Cc1ccccc1OCc1nnc(SCC(=O)Nc2ccc3c(c2)OCO3)n1C | -3% | 4% | 5%
O=C(C[N+]12CN3CN(CN(C3)C1)C2)c1ccc(-c2ccccc2)cc1 | 5% | -8% | ?
Cc1cc(Br)c(Cl)cc1NC(=O)CN1C(=O)C2C3CC(c4ccccc4)C(C3)C2C1=O (stereo not given) | -6% | 22% | 13µM*
CCOC(=O)N1CCC(NC(=O)c2ccc3c(c2)sc2nc(-c4cccc(OC)c4)cn23)CC1 | -8% | ? | ?
N#Cc1cccc(NC(=O)N2CCCC3(CCN(C(=O)c4cnccn4)CC3)C2)c1 | 4% | nt | -3%
Cc1cc(=O)[nH]c2cc3oc4ccccc4c3cc12 | -4% | -14% | -4%
COc1ccc(-c2nc3cnc(Nc4ccccc4)nc3n(Cc3cccs3)c2=O)cc1 | 0% | nt | -1%
CN(C)CCCN1CCC2(CCC(C(C)(C)C)CC2)CC1 | 2% | -8% | 3%
Cc1ccc(Nc2nnc(SCC(=O)Nc3ncc(S(=O)(=O)c4ccc([N+](=O)[O-])cc4)s3)s2)cc1 | -1% | 20% | 7.9µM*
CCCCNc1nc(C)nc2c1nc(-c1ccccc1)n2CCCN(CC)CC | 4% | nt | 1%
Cn1c(C(=O)N2CCN(C(=O)c3ccco3)CC2)cc2c(=O)n3ccccc3nc21 | 25µM* | 1% | ?
CC(O)COC(C)(C)C (stereo not given) | 3% | nt | -3%
CCn1nc(-c2ccccc2)c(-c2ccccc2)c(C(=O)OCCOC)c1=O | -2% | nt | 28%
Cc1ccc(OP(=O)(Oc2ccc(C)cc2)Oc2ccc(C)cc2)cc1 | 2% | nt | -7%
SMILES | Cruzain inh Det | NS1 function inh | Cruzain inh noDet
CCCCN(CC)C(=O)Nc1ccc2c(c1)N(C)C(=O)c1ccccc1S2 | -5% | nt | -5%
COc1ccc(OC)c(N2Cc3cc(C)c(C)cc3C2)c1 | 1% | -18% | 16µM*
CCOC(=O)Cn1c(=O)oc2cc(S(=O)(=O)N3CCN(c4ccc(Cl)cc4)CC3)ccc21 | 1% | nt | -14%
CCOC(=O)c1c(-c2ccccc2)oc2ccc(N(C(C)=O)S(=O)(=O)c3cc(C)ccc3C)cc12 | -3% | nt | -10%
CN(C)c1ccc(-c2nc(NCCc3cnc[nH]3)c3ccccc3n2)cc1 | -8% | nt | -8%
COc1ccc(NC(=O)c2ccc(CN(c3cc(Cl)ccc3C)S(=O)(=O)c3ccccc3)cc2)cc1OC | 1% | 15% | ?
COc1ccc(C(=O)NCc2ccc3c(c2)CCN3C(=O)c2ccccc2)cc1 | -1% | nt | 14%
CCOc1ccc(-c2cn(-c3ccc(C)cc3)c(SCC(=O)Nc3ccc(C)cc3)n2)cc1 | 2% | nt | 25µM*
CCc1ccc(NC(=O)CSc2nc3n[nH]c(C)c3c(=N)n2-c2ccccc2C)cc1 | -2% | nt | -25%
Cc1cc(C)c(Cn2c(C(O)c3ccccc3)nc3ccccc32)c(C)c1 (stereo not given) | 1% | nt | ?
Cc1cccc(-c2nc3c4ccccc4nc(N4CCN(c5cccc(Cl)c5)CC4)n3n2)c1 | 0% | nt | 15%
COC(=O)C(NC(C)=O)(Nc1nc2ccc(S(C)(=O)=O)cc2s1)C(F)(F)F (stereo not given) | 3% | 1% | -6%
COc1ccc(C(=O)Oc2cccc(/C=N/NC(N)=S)c2)cc1 | ? | 12% | 16µM*
CCCC(=O)Nc1nc2c(s1)COc1ccccc1-2 | nt | -20% | nt
Cn1cnc([N+](=O)[O-])c1[Se]c1nc(N)nc2c1ncn2[C@@H]1O[C@@H](CO)[C@H](O)[C@@H]1O | -2% | -3% | 3%
CCOC(=O)c1cc(-c2ccccc2)sc1N | -12% | -98% | 25µM*

Compound activity: PubChem, National Center for Advancing Translational Sciences (NCATS)
